Only a selection was taken, and hits are over-represented in it overall.
Pf Dd2 inh: Plasmodium falciparum Dd2 growth inhibition; P. falciparum Dd2 growth, SYBR Green, 72 h; Potency, µM (titrated, usually from 28.9 µM), for inactives: at the highest dose activity, negative = inhibition, hits mostly inhibitors; actives 4.3% (n = 120,000); AID 1347417; active means well fitted inhibition curve with a large enough effect;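 further: plate controls were DMSO vehicle for no effect and reference drug for full effect; nearly all actives have a fitted effect of over 65% in size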
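Readout: SYBR Green fluorescence, 485 nm excitation, 535 nm emission, after ~16 h lysis at 37C. Before that, Dd2-infected red cells (2.5% hematocrit) grew 72 h with compound, 29 uM top final concentration.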
An asterisk follows results filed as active; i = inactive; [ ] = another dose, or the depositor's remark. Potency means the concentration at half of the fitted maximal effect.

SMILES | Pf Dd2 inh
CC1=C(c2ccc(C(C)C)cc2)S(=O)(=O)N=C1N1CCC(C(=O)NCc2ccc(C)o2)CC1 | -11%
c1ccc(Nc2cc3c(cn2)CN(Cc2cnc[nH]2)CCN3)cc1 | -5%[44.1 µM]
Cn1ccnc1CN1CCNc2cc(Nc3ccccc3)ncc2C1 | i
CC(=O)Nc1ccc(CN2CCn3c(nnc3-c3ccc(Cl)cc3)C2)cc1 | -13%
O=C(Cn1nc2c(cc1=O)CCCC2)NCCn1ccc2c(Cl)cccc21 | -16%
COCC(=O)NC[C@H]1OC[C@@H](NCc2ccc(C)cc2)[C@@H]1O | 11%[44.1 µM]
COc1c[nH]c(CN2CCCC(CCc3ccccc3C(F)(F)F)C2)cc1=O (configuration not stated) | 8.9µM*
CCOc1ccccc1CN1CCCCCNC(=O)CC1c1ccccc1 (configuration not stated) | 7.9µM*
COc1ccc(S(=O)(=O)N2CCn3nnc(CCC(=O)N4CCOCC4)c3C2)cc1 | -21%
CCN1CCN(CC(O)COc2cccc(CN(C)Cc3cc(C)on3)c2)CC1 (configuration not stated) | -11%
CCOC(=O)N1CCc2c(sc3c2c(=O)n(Cc2ccccc2)c(=O)n3Cc2ccc(C)cc2)C1 | 2.5µM*
C[S+](=O)([O-])Nc1cccc(Nc2cnc3ccc(-c4ccccc4)nn23)c1 | 13µM*
CCN(CC)C[C@H]1CN2CC[C@H]1C[C@@H]2CNS(=O)(=O)c1ccccc1 | i
Cc1ccc(C2=NC3(CCN(C(=O)c4ccc5c(c4)OCO5)CC3)ON2)cc1 | i
COc1ccc(C(Nc2ccccn2)c2ccc3ccc(C)nc3c2O)cc1C (configuration not stated) | 21%
Cc1nc(C2CCCC2)cc([C@H]2CN3CC[C@H]2C[C@@H]3CNC(=O)c2ccco2)n1 | i
CCCNC(=O)CCCN1C(=O)CCn2nc(-c3cccn3C)cc21 | 14%
CC(C)c1nc2c(c(-c3ccc(O)cc3)n1)CCN(Cc1cccc3ccccc13)CC2 | 3.2µM*
COc1ccc(-c2cc([C@H]3CN4CC[C@H]3C[C@@H]4CNC(=O)c3ccco3)n(C)n2)cc1OC | i
COc1cccc(C(=O)N[C@@H]2CN(c3ncccn3)C[C@H]2CN(C)C)c1C | 4%
COC(=O)C(=O)N[C@H]1C[C@@H](Cc2cc(-c3ccccc3)on2)C1(C)C | i
Cc1cccc(NC(=O)c2c(NC(=O)c3cccs3)sc3c2CCC(C)C3)c1 (configuration not stated) | 34%
COc1ccc(C(=O)N[C@@H]2CCC[C@@H]2C(=O)NCc2ccccc2C)cn1 | -21%
CCOC(=O)N1CCc2c(sc(NCc3cccc(F)c3)c2C(=O)Nc2ccc(OC)cc2OC)C1 | 4µM*
CCOc1ccc(-n2nc3ccc(NC(=O)COc4ccccc4)cc3n2)cc1 | -9%
SMILES | Pf Dd2 inh
CC(=O)c1cccc(-n2c(=O)c3c4c(sc3n(Cc3ccccc3Cl)c2=O)CN(C(C)=O)CC4)c1 | i
O=C1NC(=NC2CCCC2)C2(CCN([S+](=O)([O-])c3ccccc3)C2)N1c1cc(F)cc(F)c1 (configuration not stated) | -14%
COc1ccc(CN2CCC(CO)(CN3CCCC3)CC2)cc1C | i
COc1ccc(CNC(=O)N2[C@H]3CC[C@@H]2c2cnc(-c4ccccc4)nc2C3)cc1 | 11µM*
Cc1ccc(C(C)C)c(OCC(=O)Nc2cccc(-c3nc4ncccc4o3)c2)c1 | -14%
COc1ccc(-c2cc(-c3ccccc3)nc(SCC(=O)Nc3ccccc3F)c2C#N)cc1 | 22%
Cn1c(CO[C@H]2CN(C(=O)C3CC3)C[C@H]2F)nc2ccccc21 | 16%[44.1 µM]
Cc1nc(-c2ccc(N(C)C)cc2)cc([C@H]2CN3CC[C@H]2C[C@@H]3CNC(=O)C(C)(C)C)n1 | 7.1µM*
CC[C@H]1CN2CC[C@H]1C[C@@H]2CNS(=O)(=O)c1ccccc1 | i
C#C[C@H]1CN2CC[C@H]1C[C@@H]2CNS(=O)(=O)c1ccc(NC(C)=O)cc1 | -6%[44.1 µM]
Cc1c(C(=O)N(C)C)sc2c1c(=O)n(-c1ccc(Cl)cc1)c(=O)n2Cc1ccccc1F | i
Cn1ccnc1C(=O)NCC1Cn2cccc2C(=O)N1Cc1ccccc1 (configuration not stated) | -8%
CN1CC(=O)N(c2ccccc2F)Cc2c(NCc3cccs3)ncnc21 | -13%
CCOC(=O)N1CCc2c(sc(NCc3ccc(N(C)C)cc3)c2C(=O)Nc2ccc(OC)cc2)C1 | 11µM*
COc1ccc(C(=O)N2CCC3(CC2)OCC(C(=O)NC(C)C)N3C(=O)c2ccc(OC)cc2)cc1 (configuration not stated) | -2%
Cc1ccc(CNC(=O)c2cccn2-c2nnc(N3CCCC3)s2)cc1 | i
Cc1nc2c(c(-c3ccc(O)cc3)n1)CN(Cc1cccc3ccccc13)CC2 | -1%
CCOC(=O)c1noc2ncnc(Nc3cccc(C(F)(F)F)c3)c12 | 77%

Screening data: PubChem, National Center for Advancing Translational Sciences (NCATS)
